In the library only some 3.7% were active in any assay of this set; here they are far more common.
PfHsp90 set2 – inhibits growth of yeast expressing Plasmodium falciparum Hsp90; S. cerevisiae expressing PfHsp90, BacTiter-Glo ATP, 48 h; yeast lacking PDR1 and PDR3 efflux regulators; hit rate 0.32% among 310,000; inhibition, % at 9.4 µM;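 active means every replicate shows inhibition above about 80%, whatever the replicate mean, limit read from the data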;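 further: 0% = DMSO neutral controls and 100% = 20 µM radicicol positive controls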
TIM10 inh – inhibits growth of TIM10 yeast strain. S. cerevisiae TIM10 strain growth, BacTiter-Glo luminescence, 24 h. inhibition, % at 10 µM. hit rate 1.4% among 330,000. AID 463195;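 active means inhibition of 40% or more at the single tested concentration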;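 further: wild-type TIM10 isogenic control strain grown at permissive 25 °C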
NALP3 yeast inh – NALP3 inhibition in yeast; AID 2825; inhibition, % at 10 µM; hit rate 0.39% among 330,000; Yeast reconstituted NLRP3/ASC/caspase-1, beta-gal luminescence, 24 h;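 active means inhibition of 50% or more; inactive means inhibition below 50%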;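 further: plate controls were induced DMSO wells for no effect and uninduced yeast grown without galactose for full effect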
tim23-1 inh – growth inhibitors of tim23-1 mutant yeast. inhibition, % at 20 µM. S. cerevisiae tim23-1 growth, BacTiter-Glo luminescence, 24 h. hit rate 1.3% among 330,000;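 active means growth inhibition of the mutant yeast at or above 50%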;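 further: temperature-sensitive mutant grown at 25 °C; plate controls were DMSO-treated mutant yeast for no effect and medium wells lacking yeast for full effect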
tim10-1 inh – inhibits growth of tim10-1 mutant yeast; S. cerevisiae tim10-1 ts strain growth, BacTiter-Glo, 24 h; inhibition, % at 20 µM; hit rate 2.2% among 330,000;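 active means inhibition of at least 40%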;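 further: mutant grown at 25 °C; 0% = DMSO wells with yeast and 100% = wells holding no yeast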
tim23-1 conf – tim23-1 yeast growth inhibition, confirmed | shares compounds with tim23-1 inh | S. cerevisiae tim23-1 growth, BacTiter-Glo luminescence, 24 h | inhibition, % at 20 µM | hit rate 83% among 4,400 | AID 463218;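 active means inhibition above about 39% in either of two replicate wells at 20 µM, limit read from the data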;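 further: temperature-sensitive tim23-1 mutant grown at 25 °C; 0% = DMSO wells with yeast and 100% = medium wells without yeast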
* marks the source's active call; other numbers are inactive results; / = not tested or not shown.

SMILES | PfHsp90 set2 | TIM10 inh | NALP3 yeast inh | tim23-1 inh | tim10-1 inh | tim23-1 conf
O=C(NCCN1C(=O)S/C(=C\c2cccc(Cl)c2Cl)C1=O)C1=COCCO1 | -22.3 | -106.1 | 9.1 | 54.8* | 24.8 | 35.3
N=c1oc2ccc([N+](=O)[O-])cc2cc1C(=O)NCc1ccccc1 | -2.2 | 15.1 | 16.3 | 58.6* | 26.0 | 56.3*
Cc1cc(C(=O)O)c2ccccc2n1 | 14.9 | 10.5 | 9.5 | 5.8 | 13.5 | /
CC(C)CCSc1nc(N2CCOCC2)c2c(c1C#N)CC(C)(C)OC2 | -16.5 | 0.0 | -5.7 | 60.2* | 7.9 | 19.9
Cc1nn(C)c(C)c1S(=O)(=O)NC1CCCC1 | -3.9 | 4.0 | -6.4 | -3.2 | 11.9 | /
CSc1nnc(C(C)(C)C)c(=O)n1/N=C/c1ccccc1 | 7.7 | 33.2 | 34.1 | 52.7* | 24.6 | 50.6*
O=[N+]([O-])c1ccc(-n2cnc3ccccc32)c([N+](=O)[O-])c1 | -38.7 | 33.8 | 19.9 | 25.9 | 39.4 | /
Cc1ccc2occ(/C=N/NC(=O)c3ccccc3O)c(=O)c2c1 | 14.0 | 12.5 | 6.8 | 53.4* | 21.7 | 51.2*
COC(=O)c1cccc(-n2sc3ccccc3c2=O)c1 | 20.8 | 27.5 | 13.9 | 21.9 | 24.3 | /
COCCOC(=O)/C(=C\c1cc(C(C)(C)C)c(O)c(C(C)(C)C)c1)C(C)=O | -26.4 | 33.0 | 5.1 | 59.5* | 35.7 | 58.4*
O=C(Nc1ccc2c(c1)oc1ccccc12)c1ccc(Br)o1 | -10.6 | 28.1 | 22.0 | 52.2* | -12.3 | 38.2
COc1ccc(OC)c(S(=O)(=O)N2CCCC(C(=O)N3CCCC3)C2)c1 (stereo not drawn) | 14.9 | -4.3 | -2.6 | -4.9 | 18.4 | /
COCC(=O)N1CCC(Oc2ccc(C(=O)N3CCSCC3)cc2)CC1 | 13.2 | 4.5 | 17.4 | 7.1 | 5.4 | /
Cc1ccc(-c2nc3c(c(=O)c4ccccc4n3C)c(=O)n2Cc2ccco2)cc1 | 6.2 | 29.6 | 10.1 | 53.0* | 5.6 | 45.8*
Cc1ccc(C2(C(=O)N3CCC(n4nc(-c5ccccc5)oc4=O)CC3)CC2)cc1 | -7.4 | 31.4 | 13.7 | 30.7 | 19.9 | /
COc1ccc(-c2cc(C(F)(F)F)nc(N3CCOCC3)n2)cc1 | 14.0 | -16.8 | 7.2 | -19.6 | -9.2 | /
CC(C)OCCCN1CC(=O)N2[C@@H](Cc3c([nH]c4ccccc34)C2(C)C)C1=O | 8.4 | 14.0 | -0.1 | 6.1 | 11.4 | /
Cc1ccc(C)c(CNS(=O)(=O)c2ccc3c(c2)C(C)(C)C(=O)N3C)c1 | 17.8 | -0.9 | 1.8 | 15.4 | 9.6 | /
CC1CC(NC(=O)c2c(O)nc3ccccn3c2=O)CC(C)(C)C1 (stereo not drawn) | -7.8 | / | / | / | / | /
C=CCn1cccc(C(=O)Nc2ccc(OC)cc2)c1=O | -1.8 | 5.7 | 19.6 | 95.5* | 4.8 | 19.2
COc1ccc(C2=C(C=O)Cc3ccccc3O2)cc1 | -11.9 | 24.8 | 40.3 | 51.1* | 33.3 | 52.9*
COC(=O)[C@@]12CCCCN1[C@H](c1ccc(-c3cccc(Cl)c3)cc1)[C@@H]1C(=O)N(C)C(=O)[C@@H]12 | -1.8 | 2.6 | -1.9 | 5.7 | -2.8 | /
COC(=O)c1cc(NC(=O)c2cccnc2)cc(C(=O)OC)c1 | -6.2 | 6.5 | -1.2 | 15.5 | 12.7 | /
O=C(CCn1c(=O)oc2ccc(Cl)cc21)N1CCN(Cc2ccccc2)CC1 | 20.7 | 4.9 | 19.1 | 7.2 | 28.1 | /
CC1CC(NC(=O)c2c(O)nc3sccn3c2=O)CC(C)(C)C1 (stereo not drawn) | -63.5 | -2.3 | 12.0 | 64.2* | -15.4 | -11.5
SMILES | PfHsp90 set2 | TIM10 inh | NALP3 yeast inh | tim23-1 inh | tim10-1 inh | tim23-1 conf
COc1ccc(NC(=O)CN(C)CC(=O)Nc2sc3c(c2C#N)CCC3)cc1 | 7.2 | 10.6 | 5.8 | 16.5 | 9.3 | /
Nc1nc(-c2ccc(NC(=O)c3ccco3)cc2)cs1 | 32.7 | 39.4 | 7.1 | 55.6* | 35.3 | 69.8*
CCCCCCC(=O)N/N=C/c1ccco1 | -5.9 | -18.8 | -1.9 | -7.8 | -17.0 | /
COC(=O)c1ccc(Nc2c([N+](=O)[O-])ccc3nonc23)cc1 | -21.5 | -13.8 | 22.4 | 7.5 | 3.5 | /
Cc1ccc(C(=O)Nc2cccc3ccccc23)o1 | / | -0.5 | 11.4 | 25.7 | -6.7 | /
Cc1ccc(NC(=O)OCc2ccccc2S(C)=O)cc1 (stereo not drawn) | -5.8 | 3.6 | 15.7 | 4.8 | -3.0 | /
Cc1ccc(NC(=S)N/N=C/c2c(Cl)cccc2Cl)c(C)c1 | 33.8 | 25.9 | 37.1 | 51.5* | 38.9 | 40.2*
Cc1ccoc1C(=O)Nc1ccc2ccccc2c1 | 24.6 | 29.3 | 30.6 | 54.2* | 30.6 | 50.2*
CCCCCc1ccc(OCCCC[n+]2ccc(C)cc2)c(CCCCC)c1 | -60.2 | -240.4 | 27.0 | 53.2* | -5.7 | 15.4
Oc1ccc(N=Nc2ccccc2)cc1 | -32.0 | 25.4 | 23.6 | 54.9* | 39.1 | 46.8*
COc1ccccc1C(=O)Nc1nc2ccccc2s1 | 28.6 | 34.6 | 35.8 | 58.3* | 34.8 | 48.3*
CC1Cc2ccccc2N1C(=O)COC(=O)Cc1ccc(F)cc1 (stereo not drawn) | -9.3 | -3.6 | 29.6 | 31.1 | 15.0 | /
O=C(Nc1ccc2ccccc2c1)c1ccc(Br)o1 | 8.3 | 19.6 | 41.2 | 56.0* | 18.3 | 52.4*
COc1ccc(C2CC(=O)Oc3cc(C)c(Cl)c(C)c32)cc1 (stereo not drawn) | -43.4 | 7.5 | / | 50.9* | 30.1 | 37.3
CC(OC(=O)c1cccs1)C(=O)NC1CCCCC1C (stereo not drawn) | 7.7 | -14.3 | 3.4 | -2.4 | -4.6 | /
COc1ccc(NC(=O)Cc2ccc(Cl)c(Cl)c2)cn1 | -26.1 | -6.3 | 10.8 | 22.6 | -10.7 | /
O=C(Cc1ccccc1)c1ccc(O)cc1O | 3.9 | / | / | / | / | /
O=C(/C=C/c1ccco1)NC(=S)Nc1ccccc1 | -14.3 | 5.2 | 17.8 | 53.8* | 21.3 | 28.8
CCC(=O)N(C)/C=C1\Sc2ccccc2C1=O | 23.3 | -14.8 | 21.1 | 53.4* | -24.7 | 4.9
Cc1ccc(O)c(N=Nc2ccccc2)n1 | -27.5 | 3.6 | 33.9 | 54.3* | 22.8 | 54.0*
CCOC(=O)C1=C(C)N=c2s/c(=C\c3ccncc3)c(=O)n2C1c1ccc2c(c1)OCO2 (stereo not drawn) | / | 23.1 | 11.5 | 52.6* | 39.7 | 48.7*
COc1ccccc1NC(=O)c1ccc(-c2ccccc2F)o1 | 2.7 | 17.3 | 15.3 | 16.8 | 2.5 | /
O=C1c2cccnc2C(=O)N1Cc1ccc(S(=O)(=O)N2CCN(c3ccccc3)CC2)cc1 | -6.9 | -11.5 | -1.3 | 1.1 | -1.2 | /
Cc1nc2c(Br)cc(Br)cc2c(=O)n1-c1ccccc1NC1OCC(O)C(O)C1O (stereo not drawn) | -42.0 | / | / | / | / | /
CCOC(=O)Nc1ccc(C(=O)Oc2ccccc2)c(O)c1 | 11.2 | 19.7 | 23.3 | 57.0* | 18.6 | 54.5*
O=C(COc1cccc(NC(=O)c2cccc([N+](=O)[O-])c2)c1)c1ccc(F)cc1 | 18.4 | 18.9 | 16.6 | 11.5 | 15.2 | /
Clc1ccccc1CSc1nnc(-c2ccccn2)n1Cc1ccco1 | -29.4 | 9.1 | -69.5 | 52.2* | 31.0 | 53.8*

Screening data deposited in PubChem by several laboratories.
